Sampled rows, rich in hits. Any-hit rate of the full collection: about 2.4%.
Cruzain inh noDet – qHTS Assay for Promiscuous and Specific Inhibitors of Cruzain (without detergent); Potency, µM, for inactives: max response, negative = inhibition, actives largely listed as inhibitors; purified cruzain, Z-FR-AMC fluorescence, no detergent; hit rate 2.3% among 200,000; Cruzipain (Trypanosoma cruzi), P25779;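 note: plate controls were enzyme without inhibitor for no effect and buffer without enzyme for full effect; nearly all actives have a fitted effect of over 40% in size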
Target sequence (P25779 123-467 limits assumed): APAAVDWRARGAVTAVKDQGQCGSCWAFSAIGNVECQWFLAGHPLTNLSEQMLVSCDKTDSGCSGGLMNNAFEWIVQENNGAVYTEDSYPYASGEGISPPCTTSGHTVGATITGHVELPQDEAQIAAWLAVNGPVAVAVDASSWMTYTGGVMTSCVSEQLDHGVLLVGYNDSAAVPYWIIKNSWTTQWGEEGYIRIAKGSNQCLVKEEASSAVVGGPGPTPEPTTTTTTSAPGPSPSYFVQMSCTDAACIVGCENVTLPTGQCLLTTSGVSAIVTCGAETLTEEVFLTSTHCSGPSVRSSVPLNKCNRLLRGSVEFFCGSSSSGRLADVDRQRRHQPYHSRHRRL
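Purified cruzain at 1.5 nM, pre-incubated 15 min with compound at room temperature in 100 mM sodium acetate pH 5.5, 5 mM DTT, 0.00005% Triton X-100. Reaction started with 2 uM Z-FR-AMC; AMC fluorescence increase over 60 s gives rate.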
Cruzain inh Det – qHTS Assay for Promiscuous and Specific Inhibitors of Cruzain (with detergent). hit rate 0.43% among 200,000. purified cruzain, Z-FR-AMC fluorescence, 0.01% Triton. Potency, µM, for the others: max response, negative = inhibition, most hits filed as inhibitors;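 note: plate controls were neutral wells for no effect and buffer without enzyme for full effect; nearly all actives have a fitted effect of over 40% in size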
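Read-out: AMC fluorescence (360 nm excitation, 450 nm emission), four reads over 2 min, first-to-third difference used. Conditions: cruzain 1.5 nM, Z-FR-AMC 2 uM, pH 5.5 acetate, 5 mM DTT, 0.01% Triton X-100.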
Starred values were filed as active, the others as inactive; ? = inconclusive. Calls come from the whole dose curve; as a rule, active = well fitted curve in the direction sought with a large enough effect; inconclusive = small, poorly fitted or top-dose-only effect, or another doubt; inactive = no such curve, though single readings can be large; an effect the other way counts as inactive or inconclusive. Potency is the fitted concentration of half-maximal effect.

SMILES	Cruzain inh noDet	Cruzain inh Det
CCc1ccc(Oc2coc3cc(OCC(=O)Nc4cc(C)ccc4C)ccc3c2=O)cc1	25µM*	2%
COC(=O)[C@@]1(Cc2ccccc2)[C@H]2c3cc(C(=O)N4CCCC4)n(Cc4nc5ccccc5[nH]4)c3C[C@H]2CN1C(=O)c1ccccc1	?	0%
CCOC(=O)c1ccc(N=C2C(=S)N(c3ccc(C(=O)OCC)cc3)C(=N)N2/N=C/c2ccccc2)cc1	13µM*	-12%
O=C(Cc1cc(=O)oc2cc(O)ccc12)NCC1CCC(C(=O)O)CC1 (stereo not given)	-87%	25µM*
c1ccc2c(c1)[nH]c1c(NCC3CCCO3)ncnc12 (stereo not given)	25µM*	-30%
COc1ccc(CN(C(=O)c2ccccc2F)C2CCS(=O)(=O)C2)cc1 (stereo not given)	13%	-1%
CC(C)OC(=O)/C(=C\C=C\c1ccccc1)NC(=O)c1ccccc1	-9%	-12%
O=C(CSc1nnc(-c2ccncc2)n1-c1ccccc1)Nc1ccc(Br)cc1	-1%	0%
O=C(NC1=NCCS1)c1cc(-c2ccc(-c3ccccc3)cc2)nc2ccccc12	7.9µM*	-3%
CN(C)CCCn1cnc2cc(Cl)c(Cl)cc21	0%	-6%
Cc1ccc(CN2CCN(C3CCN(C(=O)Nc4ccccc4C(F)(F)F)CC3)C(=O)C2=O)cc1	10%	1%
Cc1ccc2occ(CC(=O)Nc3c(C(=O)Nc4ccc(Cl)cc4)oc4ccccc34)c2c1	10µM*	-2%
COc1ccc(/C(N)=N/OC(=O)c2cc(-c3ccccc3)nc3ccccc23)cc1	20µM*	-2%
CC1=C(C(=O)Nc2cccc(C(F)(F)F)c2)C2(CCN(C(C)C)CC2)OC1=O	-13%	-2%
COc1ccc(C2CC(=O)N3CN(c4ccccc4F)CSC3=C2C#N)cc1OC (stereo not given)	2%	1%
CSC[C@@H]1NC(=S)N(c2ccc(C)cc2)C1=O	13µM*	-1%
O=C(Nc1ccc(Cl)c(Cl)c1)Nc1nnc(CC2=CCCCC2)s1	25µM*	-1%
Cc1nn2c(=O)cc(COC(=O)c3ccccc3NC(=O)c3cccs3)nc2s1	0%	0%
O=C(CSc1nc(=O)n(Cc2ccncc2)c2c1CCC2)Nc1ccc(F)cc1F	-3%	1%
Brc1cccc(-c2nnn3c2nc(N2CCCCC2)c2ccccc23)c1	0%	-1%
CCc1nnc(NC(=O)CSc2nc(-c3ccc(F)cc3)cc(-c3ccccc3)c2C#N)s1	7.9µM*	0%
CCOC(=O)c1ccccc1NC(=O)NC(C)c1c(-n2cccc2)sc(C)c1C (stereo not given)	-12%	-6%
O=C1C2C=CC=CC2=NC(=S)N1CCN1CCC(=C(c2ccc(F)cc2)c2ccc(F)cc2)CC1 (stereo not given)	13µM*	-10%
Cc1ccc(-c2nn(-c3ccccc3)cc2/C=N/NC(=O)c2ccc(Br)o2)cc1	?	1%
CCOC(=O)C1CCN(c2ncnc3c2oc2ccccc23)CC1	0%	-21%
SMILES	Cruzain inh noDet	Cruzain inh Det
O=C(CN1c2ccccc2Sc2ccccc21)NNC(=S)Nc1ccc(Cl)cc1Cl	10µM*	8%
Cc1ccc(Cn2cc(/C=N/Nc3ccc([N+](=O)[O-])cn3)c3ccccc32)cc1	6.3µM*	-4%
CC(=O)c1nn(-c2cccc(Br)c2)cc1C(=O)c1ccc(C)cc1	0%	-4%
Cc1cc2c(=O)n(Cc3ccco3)c(SCC(=O)c3ccc(Cl)s3)nc2s1	25µM*	-8%
CC(C)CCNC(=O)c1ccc2c(c1)NC(=O)C(C(C)C)N2 (stereo not given)	-5%	-4%
COc1ccc([N+](=O)[O-])cc1NC(=O)CSc1nncn1-c1ccccc1	-12%	-5%
CC(NC(=O)c1ccc2c(c1)CCN2S(=O)(=O)c1ccccc1)c1ccccc1 (stereo not given)	-4%	-3%
CCS(=O)(=O)N1Cc2ccccc2CC1C(=O)Nc1nc2ccc(C)cc2s1 (stereo not given)	13µM*	-7%
CN1CCN(c2nc(C#N)cc(-c3ccccc3)n2)CC1	?	-22%
Cc1ccccc1C(=O)Nc1nnc(SCc2cc(=O)n3ccccc3n2)s1	6%	2%
O=C(CNC(=O)c1cccc(F)c1)OCC(=O)N1CCCc2ccccc21	10µM*	11µM*
c1ccc(-c2ccc(CN3C[C@@H]4C(c5ccccc5)C5(c6cccnc6)CC4(C5)[C@H]3c3ccccc3)cc2)cc1 (stereo not given in full)	-1%	0%
